# ChEMBL document CHEMBL3988442, “University of Dundee, Small-Polar-MMV Screening Library” (2021)
# In all, about 38,000 compounds went through this assay and about 1,200 (3.2%) showed an effect of 50% or more. The median lay at about -58%. The sample holds strong results, similar compounds and a random draw of the others, so the mix is not that of the screen.
# Tested on: Plasmodium falciparum
# Assay: Calibr Malaria Delayed Death Assay SOP
# Assay type: functional, organism-based
# Parameters: scale not given: in the data most compounds retested in dose-response had high values
# Conditions: concentration 4.99e-06 (unit not given; other assays of the set use mol/L)
row,Compound,Percent Effect [%]
1,COc1ccc(CN2CCC3(CCCN(c4ncc(F)cn4)C3)C2)cc1.O=C(O)C(F)(F)F (stereo not given),86.34
2,O=C(c1ccoc1)N1CC[C@H]2C[C@@H](c3nnc(C4CC4)o3)O[C@@H]2C1,-57.61
3,Cc1cc(N2CCCC3(CN(C)C(=O)O3)C2)c2cc3c(cc2n1)OCO3 (stereo not given),-65
4,CN1CCC2(CC1)C(=O)N(c1cccnc1)c1ccc(F)cc12.Cl,58.26
5,Cc1cnn(CCNCC(=O)NCCOc2ccc(Cl)cc2)c1,-0.9504
6,Cn1cc(C2CCCN2C(=O)c2cnc(-c3ncccn3)s2)cn1 (stereo not given),-23.4
7,FC(F)Oc1ccccc1CN1CCCC(c2nccn2CC2CC2)C1 (stereo not given),86.3
8,O=C(O)C(F)(F)F.O=C(O)C(F)(F)F.O=C(O)C(F)(F)F.c1cncc(CN2CCC3(COCCN(C4CCOCC4)C3)C2)c1 (stereo not given),-45.9
9,O=C(c1ccc(=O)[nH]c1)N1C[C@@H]2CC[C@H](C1)N(Cc1ccccc1)C2,-23.45
10,CCn1cc(CN2CCCN(C3Cc4ccccc4C3)CC2)cn1,8.565
11,Cn1nccc1C(=O)N1CCCC2(CCN(c3ccsc3)C2=O)C1 (stereo not given),-40.86
12,COc1ccc(NC(=O)c2cnc(N3CCN(C)CC3)nc2C)cc1,-110.8
13,CS(=O)(=O)NCc1ncn2c1CN(C(=O)C1CCCCC1)CCC2,-51.87
14,COC(=O)CNC(=O)C(C)Oc1ccccc1C(F)(F)F (stereo not given),-63.42
15,CC(c1cccnc1)N(C)S(C)(=O)=O (stereo not given),-49.62
16,CC(=O)N1[C@H](Cn2cncn2)C[C@@H]2CN(Cc3nccs3)CC[C@@H]21,-179.2
17,Fc1cccc(C(NCc2ncc[nH]2)c2ccccn2)c1 (stereo not given),91.42
18,Cc1c(Br)cccc1C(=O)NCC1CCNCC1.Cl,-131.1
19,Cc1cc(NCCc2nc(C)cs2)nc(-c2cccnc2)n1,-152.4
20,O=C(O)C(F)(F)F.O=C([C@H]1C[C@H]2OCC[C@H]2N(Cc2ccoc2)C1)N1CCCCO1,-83.93
21,O=S(=O)(NCCN1CCCCC1Cn1cncn1)c1ccccc1 (stereo not given),-173.3
22,O=C(COc1coc(CN2CCCCC2)cc1=O)Nc1ccccc1Cl,-97.93

row,Compound,Percent Effect [%]
1,O=C(CCO)N1CCC2(CCc3ccc(-c4ccoc4)cc32)CC1,-85.78
2,COCCc1nnc(NC(=O)CCCc2ccccc2)o1,-177.1
3,CCc1ccsc1C(=O)N1CCN(C(=O)CC(F)(F)F)CC1,-98.82
4,Cc1cc(C(=O)N2CCCC2c2nnc3n2CCCCC3)on1 (stereo not given),-57.59
5,Cc1nc(N2CCCC2)nc2c1CCN(C(=O)N(C)C)CC2,-58.26
6,COCCN(C)C[C@@H]1CN(C(=O)c2ccc(O)c(C)c2)C[C@@H]1CO,-85.42
7,OCc1csc(N2CCCC(COc3cccc(F)c3)C2)n1 (stereo not given),81.1
8,CN1CCN(C2COC3(CCN(Cc4ccsc4)CC3)C2)CC1.O=C(O)C(F)(F)F.O=C(O)C(F)(F)F (stereo not given),-16.23
9,Cc1cc(CN2CCC(CNS(=O)(=O)c3ccccc3F)CC2)c(C)o1,78.36
10,COc1ccc(NC(=O)c2ccc(-n3ncc(C#N)c3N)cc2)cn1,80.07
11,O=C(C1CCOCC1)N1C[C@H]2CCC[C@@]2(COc2cccnc2)C1.O=C(O)C(F)(F)F,-16.46
12,Cc1cnc(N2CCC3(CC2)CC3CN(C)Cc2cccnc2)nc1.O=C(O)C(F)(F)F.O=C(O)C(F)(F)F (stereo not given),-34.71
13,CCCNCc1cn(Cc2ccccc2)nc1-c1cccnc1.Cl,57.61
14,O=C1CC(c2cccs2)c2sc(C(=O)O)c(-c3ccccc3)c2N1 (stereo not given),-70.62
15,Cc1cccc(C(=O)NCC2CCS(=O)(=O)C2)n1 (stereo not given),-33.59
16,Cc1ccc(OCC(C)NS(=O)(=O)Cc2ccon2)cc1 (stereo not given),-50.51
17,Fc1ccc(CN2CCCC3(COCCN(Cc4c[nH]nn4)C3)C2)cc1.O=C(O)C(F)(F)F.O=C(O)C(F)(F)F (stereo not given),61.69
18,Cc1cc(CN2CCC3(CC2)CC(Nc2ncccn2)CO3)nn1C.O=C(O)C(F)(F)F (stereo not given),-11.8
19,CCC(=O)Nc1cccc(OCC(=O)N(C)CCCC2CCCO2)c1 (stereo not given),-128
20,COc1ncc(C(=O)N2CCC(c3nc(C)n4ccsc34)CC2)cn1,-121.9
21,Cc1cccc2c(CCNC(=O)[C@H](N)c3ccccc3)c[nH]c12,61.63
22,COCCn1ccnc1C1CCCN(c2ncnc3c2CCC3)C1 (stereo not given),-114.3

row,Compound,Percent Effect [%]
1,O[C@H]1CC[C@@H](Cc2cc(-c3ccc(F)cc3)on2)O[C@@H]1CNCC1CC1,62.55
2,CC1CCN(C(CNC(=O)CCn2cccn2)c2cccs2)CC1 (stereo not given),-77
3,O=C(O)C(F)(F)F.O=S(=O)(C1CC1)N1CCO[C@H]2[C@H](Oc3cccnc3)CC[C@@H]21,-58.06
4,COc1ccc(F)cc1CN1CCCC1Cn1nc(C)nc1C (stereo not given),-22.72
5,CN1C(=O)C2(CCN(c3nccc4occc34)CC2)c2ccccc21,-46.41
6,COc1cccc(OCC(=O)N(C)c2cccnc2)c1,-135.2
7,Cc1ccc(CNCc2c(C(C)C)nn(C)c2N2CCOCC2)s1,43.54
8,Cc1nn(C)c(C)c1-c1ccnc(N(C)Cc2nc(C(C)C)no2)n1,65.96
9,CCN(CC)c1ncnc2c1CCN(c1ccc(C)nn1)CC2,-148.5
10,CC(=O)c1cc2c(=O)[nH]c(=O)n(C)c2nc1C,-16.7
11,CC(=O)NCCCNCc1ccc(Cl)c2cccnc12,-40.58
12,CCc1cnc(N)nc1NCCCn1cc(Cl)cn1,84.03
13,Cc1ccc(C(F)(F)F)cc1NC(=O)C1CCCN1 (stereo not given),-141.5
14,Cc1noc(C)c1CN1CCCC1C(=O)OCc1ccccc1 (stereo not given),-68.08
15,CS(=O)(=O)N1CC[C@H](c2nc3ccc(C(F)(F)F)cc3[nH]2)C1,-89.81
16,CNCC(=O)N1CCCC1c1cncc(Oc2ccc(F)cc2)n1.Cl (stereo not given),68.33
17,CC(C)NC(=O)c1nnn(-c2ccccc2)c1C1CC1,-103.7
18,CC(=O)NCC(=O)N1CCCC(C(=O)c2ccc(C(C)(C)C)cc2)C1 (stereo not given),-127.3
19,N#Cc1cc(C#N)c(SCC(=O)Nc2ccc(F)cc2)nc1N,66.77
20,CC(c1ccc(S(C)(=O)=O)cc1)N(C)C(=O)c1ccccc1I (stereo not given),-43.05
21,O=C1c2ccccc2C(=O)N1CC(O)Cn1nc(-c2cccs2)oc1=O (stereo not given),1.705
